# Experimental data as given in the supplement of paper PMC6555819.
# Key:
# Assay in all cases: PBM binding z-score (relative to random genomic background probes); higher = stronger binding; sequences stand for … in GC…GCGATTGACAGCGTAGAATGAAGG
# [1] = tested on: RARb homodimer (NR concentration 270 nM)
# Summary of the method: (§1)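 Antibodies against each partner of ligand-free nuclear receptor dimers (one per run) detected binding on custom Agilent 4×180K protein-binding microarrays after 1 h incubation. The double-stranded probes had 34-nt variable regions carrying direct-repeat seeds, single-nucleotide variants, half-site ablations and random human genomic background sequences. Binding z-scores, from regression-normalized fluorescence, use the random background probes as reference.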
# [2] = tested on: RARg:RXRa (NR concentration 270 nM, RXRa partner concentration 90 nM)
# Summary of the method: as §1
# [3] = tested on: RARg homodimer (NR concentration 270 nM)
# Summary of the method: as §1
# [4] = tested on: RXRa DBDmut IVT, anti-RXR (DBD mutation: RXRa K156A/R161A, NR concentration 90 nM)
# Summary of the method: as §1
# [5] = tested on: RXRa homodimer (NR concentration 180 nM)
# Summary of the method: as §1
# [6] = tested on: THRa:RXRa (NR concentration 90 nM, RXRa partner concentration 90 nM)
# Summary of the method: as §1
# [7] = tested on: THRa homodimer (NR concentration 90 nM)
# Summary of the method: as §1
# [8] = tested on: VDR homodimer (NR concentration 270 nM)
# Summary of the method: as §1
Sequence,PBM binding z-score [1],PBM binding z-score [2],PBM binding z-score [3],PBM binding z-score [4],PBM binding z-score [5],PBM binding z-score [6],PBM binding z-score [7],PBM binding z-score [8]
GGAACGATGGCATTCGAGTTGATAGCATGGCGAT,-1.05,-0.259,-0.016,-0.146,-0.284,0.175,-0.974,-0.268
TCTCCTAGGTCAGTTGGTCAGCTAACGAGCTGCC,2.95,3.2,3.85,1.16,1.38,1.79,0.747,0.116
GCTCCTAGGTCAACTGATGGTCAGCTAAAGCTCG,3.8,5.76,5.88,2.02,3.77,3.15,1.7,0.601
AGTACGAGGGCACGCTGAGTTGATAGCAGAGTAG,1.41,2.07,2.38,2.3,1.2,1.92,0.295,2.17
ACAGACAGTTGAGTGAAGGTAACTCAGCTGGACG,-0.475,0.0376,0.211,-0.165,0.132,0.662,-0.514,-0.463
CCGACTGGGTCATAAGGTTACCATAAGCCAGCCC,3.46,4.62,3.25,0.935,3.8,3.13,1.94,0.993
TAGCCTAGGTCATTCAGGAGCCAGTATAGAAAGC,2.45,4.25,4.41,1.37,2.96,2.68,0.478,1.09
ATCTCTAGGTAAAGATAGTTCTGTGAATGCAAAT,-0.0245,0.131,0.453,0.28,0.154,0.478,0.132,0.175
GTACCAAGATGAATAGGTCGTTGATGAGTAGGCG,0.283,0.181,0.272,-0.187,0.691,0.143,-0.535,-0.179
CCTACTGGGCAAAAGGTCATTGATTCCAATGCTC,4.53,5.81,5.23,0.966,6.04,3.09,0.51,1.72
TAGCCTAGATCATTGGGCCAGTATAGTACGCATC,-0.608,-0.554,-0.194,-0.443,-0.398,-0.832,-0.488,-0.283
CCTAGATGGTCAAGGTCACACACGCTATAGGTAC,4.55,4.69,4.96,2.04,4.74,4.1,3.84,3.61
CCTACTGGGCCAGGAAAGGTCATTGATTCAGTGA,4.32,4.28,3.54,-0.114,4.36,3.44,0.626,1.99
AGTCAAAGTTCAGGACGAAGTAACGTAAAGCACG,2.72,3.82,4.58,2.8,2.71,1.95,0.0307,1.27
AGTCAAAGTTCAAGACGAGGTAACGTAAAGCACG,3.6,5.81,6.02,3.8,4.59,3.9,0.783,2.85
ATAGGTAGGTTAGCTGGGGTCATTCAGACTAGGC,4.09,4.35,3.5,2.2,5.46,5.2,3.51,5.44
CGAACTAGGTCATTGGCAGGACAGTGAATAGTAA,2.75,4.52,4.07,2.36,2.52,3.09,0.749,0.995
AGAATGAGGTGATTAAGATCAGGGAATTGCGGTC,0.255,0.185,0.285,0.136,0.381,1.53,0.417,-0.688
CGTCCAAGGTCAATGCTAGGACAGTGAAAGCATT,4.05,5.76,5.95,3.01,4.3,4.3,2.32,2.24

Sequence,PBM binding z-score [1],PBM binding z-score [2],PBM binding z-score [3],PBM binding z-score [4],PBM binding z-score [5],PBM binding z-score [6],PBM binding z-score [7],PBM binding z-score [8]
TCTCGTAGATCAAGCAGGTTAAGAAAGCCTGAGT,-0.357,-0.372,-0.369,0.598,-0.0292,0.103,-0.615,-0.12
CAAACTAAGTCAAGGTCAAAGTCGGTTTGTGCCA,4.04,4.35,4.17,2.72,4.85,4,3.38,4.09
CCTCGGAGCACAGAAGGTCAGAGCTGTCCGCTTT,3.08,2.63,2.37,0.0874,2.3,3.13,-0.478,-0.376
TGAATGAGGTTAAAGATCGGGGAACGTGGCGTCG,0.987,2.41,1.24,1.35,3.31,2.55,0.447,0.818
ATCTCTAGGTAAGAATCAGTTCAGTGAAGAACGC,0.542,0.529,0.6,0.634,0.2,0.888,0.68,1.52
CAAACTAGGTCACAGAGGTCAAATTCCGTGCGTA,5.28,7.51,7.97,3.34,8.2,4.68,3.09,6.96
TCTTGTAGATCTACAGGAGGTTAAGAAAGATCGA,-0.0502,0.199,0.133,0.107,0.709,0.534,-0.449,-0.594
TGAATGAGGTTTTAAGATCAGGGAACGTTGCAAA,-0.344,-0.157,-0.0698,-0.731,-0.145,0.308,-0.308,-0.172
GCGACTGGGGCAAAGCAGGTTATCATAAGGTTGG,0.97,0.559,0.655,-0.0158,0.368,2.9,0.0261,-0.46
CCTACTGGGCTAAAGGTCATTGATTCCAATGCTC,4.22,4.96,4.27,1.17,5.21,3.15,0.533,2.18
CCTAGTTGGTCAGGAGGTTACACACCGGATATGA,1.49,1.67,1.33,0.179,1.3,1.03,0.918,0.702
TAGCCTAGGACATGGGCCAGTATACCACGCGAAC,-0.0727,-0.00552,0.0243,-0.981,-0.0222,0.476,0.11,-0.526
ATATGTAGGTTAGCTAGGGTCATTCAGACTAGGC,3.17,3.33,2.68,1.24,3.71,5,2.64,3.63
ATATGTAGGGTATCGGGTCATTCAGTTTGCGCAT,2.99,2.43,1.97,1.43,2.76,3.07,2.69,3.81
ATCTCTAGGTAACCAAGGTCAGTGAATGCCGAAC,3.5,2.62,2.69,0.51,2.14,3.31,2.53,1.52
TCAAATAGGTAAATGCTAGGTGAAAGTCCGATCT,0.514,0.401,0.304,1.84,1.06,1.38,0.625,0.251
ACTTACGGGTCAACGAGGTTACAGCACGCGTATA,3.89,6.06,5.3,2.37,6.55,4.46,1.51,3.71
TGAATGAGGTTATAAGATCAGGGAACGTTGCAAA,0.0745,1.3,0.836,0.756,1.86,1.71,-0.0262,0.362
CGTCCAAGGTCAATGCTAGGTCAGTGAGAGCATT,5.01,7.45,6.65,3.53,5.06,4.37,2.87,3.36

Sequence,PBM binding z-score [1],PBM binding z-score [2],PBM binding z-score [3],PBM binding z-score [4],PBM binding z-score [5],PBM binding z-score [6],PBM binding z-score [7],PBM binding z-score [8]
TCTATTAGTTGATTAGGCCAACCGAAACAGCGGA,0.54,0.339,0.554,1.35,0.635,0.691,0.713,0.253
TAGCCTAGGTCATGGGCCAGTATCCCACGCGAAC,2.76,4,4.2,-0.01,3.19,3.18,1.65,0.301
TCTTGGAGGACACGAAGGTCAGAGCTTTCCAGAG,3.54,3.23,3.69,0.774,1.83,2.89,0.692,1.13
CATCCAAGGTCAGAGAGGTCAGTGAATGCCGAGT,5.53,6.35,7.37,3.51,6.54,4.43,2.83,6.11
TCTATTAGTTGATTAGGGCATCCGAAACAGCGGA,0.405,0.611,0.418,1.08,0.604,0.428,0.317,0.435
TCATATAGGTAAACAGGTGAGAGTCCGTAAGTTA,0.672,0.456,0.431,1.08,0.983,0.521,0.361,0.486
CCTACTGGGCCACGAAAAGTCATTGATTCAGTGA,0.476,0.154,0.301,-0.296,-0.0607,-0.0481,-0.645,-0.412
CCTGCTAGGTCAACGGTCAGCTAAAGCAGCTCGC,3.72,4.6,5.11,2.02,3.13,2.79,0.878,0.529
CAAACTAGTTCACCGGAAGGTCAAAGTCCGCATG,4.92,6.9,4.99,2.8,4.73,3.73,1.72,3.2
ACTATTAGTTGAGAAGAGGGCAACCGATAGGTTG,1.43,0.92,0.968,0.286,0.599,1.37,-0.313,0.263
GCTTGTAGCTCAAGGTTAAGAAAGACTAAGCTAA,-0.0742,0.0545,-0.162,-0.204,0.541,0.986,-0.586,-0.603
GCTTGTCGATCAAGGTTAAGAAAGACTAAGCTAA,0.0989,0.457,0.385,-0.057,0.794,1.68,-0.268,-0.484
ATACCAAGGTGATCGTGAGGTCGGTGATACTAAC,1.4,1.58,0.586,-0.0984,0.701,2.63,1.81,0.911
AGTCAAAGTTCACTAAGTAACGTAAGATTCAGCT,3.31,4.63,5.16,4.1,3.9,1.55,-0.0534,3.4
CGAACGAGGGCATGAGTGGATAGCAAATGCCGAT,0.496,1.27,1.61,2.02,0.916,1.04,-0.129,0.792
TCATATAGATAAAAGGTGAAAGTCGGTGTGGTAA,1.53,1.23,0.872,2.07,2.41,1.24,0.0496,0.309
TAGCCTAGGTCATTGGGCAAGTATAGTACGCATC,2.69,3.66,4.09,1.86,2.94,2.63,0.731,1.44
ACTAGTTGATCAGCTGAGGTCACACACAATTCGG,4.17,3.71,3.35,1.75,3.94,4.3,4.96,4.13
CCTTAAGGGTCAAGGTTATAGCACGGGTGGTACG,4.66,6.46,6.85,2.7,6.61,3.66,1.03,2.39
